This note sets out measurements from PubChem BioAssay AID709 (SRMLSC, 2007).

Out of some 65,000 compounds screened, about 3,600 (5.5%) were called active. The entries come from a sample that favours actives as a whole. A number with no mark means an inactive call.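 The calls were made as follows: active = at 10 µM, mean starting fluorescence two-fold or more over control wells; inactive = the rest.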

The nature of this assay: intrinsic fluorescence of library compounds, ex339/em460 – biochemical, MLSMR library, data from DPM-DC assay, artefact control, profiling panel (AID 709).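 Also: signal is the first read of a kinetic run.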 Conditions: compound autofluorescence, ex339/em460 nm, NADH buffer; at 10 µM; hits give high values; 1 = no-compound wells, NADH background.
In the case of `CCc1c(C)sc(NC(=O)c2ccc(Br)o2)c1C(=O)OC`, the fluorescence fold increase is 2.8 (active). The figure for `CC1=C(C(=O)Nc2ccc(Cl)cc2)C(c2ccco2)NC(=O)N1` (configuration not stated) is 1.1; for `COC(=O)c1sc(NC(=O)c2ccc(OC)cc2OC)nc1C` it is 2.06 (active); for `CSc1nnc(CNC(=O)c2ccccc2)n1-c1ccc(F)cc1` it is 1.11.

For `CC(Cc1cccs1)NC(=O)NC1CCCCC1` (configuration not stated), the fluorescence fold increase was 1.06. The figure for `CC(=O)Oc1cc2c(C(=O)NCCN3CCOCC3)c(C)oc2c2ccccc12` is 1.19; for `O=c1oc2c(CN3CCCCC3)c(O)ccc2c2c1CCCCC2` it is 2.34 (active). Turning to `CCN(CC)C(=O)CSc1nnc(-c2cccc(OC)c2)o1`, the fluorescence fold increase was 1.05. Consider `CCc1c(C)nc2cc(-c3cccs3)[nH]n2c1=O`, for which the fluorescence fold increase is 2.07 (active).

As for `COc1cc(C2C(C#N)=C(N)Oc3n[nH]c(-c4ccccn4)c32)cc(OC)c1OC` (configuration not stated), the fluorescence fold increase is 1.09. As for `COc1ccccc1N1CCN(C(=O)c2cn(-c3ccccc3)nc2-c2cccnc2)CC1`, the figure is 1.12. The figure for `O=P(O)(CP(=O)(c1ccccc1)c1ccccc1)c1ccccc1` is 1.13; for `COc1ccc(CCNC(=O)C2CCN(c3nn4c(=O)cc(C)nc4s3)CC2)cc1OC` it is 1.05. In the case of `O=C(Oc1ccc(-c2nc(-c3ccccn3)no2)cc1)c1ccccc1`, the fluorescence fold increase is 1.09. The figure for `CCn1c(=N)c(C(=O)NCCCOC)cc2c(=O)n3cccc(C)c3nc21` is 3.83 (active); for `O=C(CC(NCCN1CCOCC1)C(=O)O)Nc1cccc(Cl)c1` (configuration not stated) it is 1.1; for `O/N=C(\c1ccc2c(c1)OCCO2)C1CCCCC1` it is 1.08. As for `Cc1ccc(Cn2c(NC(=O)c3ccco3)nc3ccccc32)cc1`, the figure is 1.32. The figure for `CNC(=O)Nc1cc(C(C)(C)C)no1` is 1.07; for `Cc1nn(Cc2ccccc2)c(Cl)c1C(=O)OC1CCOC1=O` (configuration not stated) it is 1.07.

Take `COc1ccc2c3c(c(=O)oc2c1OCC(=O)C(C)(C)C)CCCC3`: the fluorescence fold increase is 2.12 (active). The figure for `CCOC(=O)N1CCN(C(=O)c2ccc3nc4cc(Cl)ccc4c(=O)n3c2)CC1` is 3.31 (active); for `Cc1ccc(S(=O)(=O)NCc2nc3ccccc3c(=O)n2N)cc1` it is 1.1. As for `Cc1ccc2c(c1)N(C(=O)CCC(=O)N1CCc3ccccc3C1)CCO2`, the figure is 1.17; as for `Cc1ccc(OCc2nc(C#N)c(N3CCCC3)o2)cc1`, 1.03; as for `COc1ccc(N2CCN(C(=O)CSc3ncnc4c3cnn4-c3ccc(OC)cc3)CC2)cc1`, 1.23. The figure for `CC1CCCN(C(=O)c2ccc3c(c2)C(=O)N(CCC2=CCCCC2)C3=O)C1` (configuration not stated) is 1.04; for `O=C(c1cccs1)N1CCC(c2nc3ccccc3s2)CC1` it is 1.04. As for `CCOC(=O)CC1=CC(=O)Nc2ccccc2N1`, the fluorescence fold increase is 1.15. Take `O=C(c1ccco1)N1CCN(c2cccc(Cl)c2)CC1`: the fluorescence fold increase was 1.03. Turning to `CC1CN(C2CCN(C(=O)COc3ccccc3)CC2)CC(C)O1` (configuration not stated), the fluorescence fold increase is 1.1. In the case of `O=C(NCc1ccccn1)c1cnc2sccn2c1=O`, the fluorescence fold increase is 2.7 (active). Turning to `O=C(Oc1ccccc1)c1ccc2nccnc2c1`, the fluorescence fold increase is 1.04. The figure for `CC12CCC(C(=O)N(CCC#N)CCC#N)(CC1=O)C2(C)C` (configuration not stated) is 1.07.

As to `COc1ccc(-c2noc(-c3cccc(OC)c3OC)n2)cc1OC`, the fluorescence fold increase was 1.12. `COc1ccc(-n2ncc3c(N4CCc5ccccc54)ncnc32)cc1`: the fluorescence fold increase is 3.76 (active). As for `NC(=O)CSc1oc(-c2cccs2)nc1S(=O)(=O)c1ccccc1`, the figure is 1.22. As for `CCOC(=O)/C=c1\s/c(=C\c2ccccc2OC)c(=O)n1CC(=O)N1CCOCC1`, the fluorescence fold increase is 1.14. As for `CCCCC(=O)Nc1ccc(C(=O)NCCCn2ccnc2)cc1`, the figure is 1.13. As for `O=c1c(-c2ccccc2)coc2c(CN3CCOCC3)c(O)ccc12`, the figure is 2.45 (active); as for `Cc1nc2nc(COc3ccccc3)[nH]n2c(=O)c1C`, 1.17; as for `CN1C(=O)c2ccc(NC(=O)c3c(F)c(F)c(F)c(F)c3F)cc2C1=O`, 2.11 (active). In the case of `NC(=O)COc1ccc2c3c(c(=O)oc2c1)CCCCC3`, the fluorescence fold increase is 3.71 (active). As for `Cc1ccc2[nH]c(=O)c(COC(=O)c3ccccn3)cc2c1`, the figure is 1.42; as for `C=CCNc1nnc(C)c2ccccc12`, 1.09; as for `O=C(Nc1ncc2c(n1)CC(c1ccco1)CC2=O)c1ccc(Cl)cc1` (configuration not stated), 1.05. As for `CCCC(=O)N1c2ccccc2NC2=C(C(=O)CCC2)C1c1ccc(F)cc1` (configuration not stated), the figure is 1.08. The figure for `Cc1oc(C)c(C(=O)NCCCC(=O)O)c1C(=O)NCCCC(=O)O` is 1.14; for `Cc1ccc(N(C(=O)CC2NC(=O)NC2=O)C2(C(=O)NC3CCCC3)CCCCC2)cc1` (configuration not stated) it is 1.11; for `CCC(=O)N(Cc1cc2cc(OC)ccc2[nH]c1=O)c1ccccc1C` it is 3.71 (active).

For `COc1ccc(-c2nc(-c3ccccc3)no2)c(OC)c1`, the fluorescence fold increase is 1.12. As to `Cc1ccc(Cn2c(C)nc3c(c2=O)c2nc4ccccc4nc2n3Cc2ccco2)cc1`, the fluorescence fold increase was 2.34 (active). The figure for `Cc1ccc(S(=O)(=O)NCC(=O)N(CC(=O)NC2CCCCC2)Cc2ccco2)cc1` is 1.

As for `O=C(NCc1ccco1)c1cc(-c2cccnc2)nc2ccc(Cl)cc12`, the fluorescence fold increase was 1.17. The figure for `Cc1cccc(-n2c(N)cc(=O)nc2SC(C)C(=O)NC2CCCCC2)c1` (configuration not stated) is 1.06; for `COCCn1c(C)cc(C(=O)CSc2ncnc3sc4c(c23)CCC4)c1C` it is 1.55; for `CCOc1ccc(CCNC(=O)C2CCN(c3ccc(N4CCOCC4)nn3)CC2)cc1OCC` it is 4.91 (active). As for `O=c1c(-c2ccc3c(c2)OCCO3)c(C(F)(F)F)oc2cc(O)cc(O)c12`, the figure is 1.07. The figure for `Cc1cc2nc(-c3ccc(NC(=O)c4cccnc4)cc3)oc2cc1C` is 2.26 (active); for `COc1ccc(NC(=O)c2ccc(OC)cc2)cc1` it is 1.13. On to `Cc1ccc(C(=O)Nc2nnc(-c3cccs3)s2)cc1C`, for which the fluorescence fold increase was 3.04 (active). As for `Cc1noc(C)c1COC(=O)Cn1c(C)nc2ccccc21`, the figure is 1.09; as for `O=C(O)CCC(=O)N(Cc1cccs1)Cc1cccs1`, 1.09.

In the case of `O=C(NCc1cn2ccsc2n1)Nc1ccc(Cl)cc1`, the fluorescence fold increase was 1.11. As for `COc1ccc(OC)c(-n2cc3c(=O)n(C)c(=O)n(C)c3c2)c1`, the fluorescence fold increase is 1.3. The figure for `CCc1ccc2oc(=O)cc(CN3CCCCC3C)c2c1` (configuration not stated) is 1.11; for `CCn1nc(C(=O)OCC(=O)N2c3ccccc3CC2C)c2ccccc2c1=O` (configuration not stated) it is 1.05. As for `CCOc1ccccc1-n1c(SCC(=O)NCc2ccco2)nnc1-c1ccncc1`, the figure is 1.07. The figure for `CCOc1ccc2[nH]c(=O)c(CN(Cc3nnnn3Cc3ccccc3)CC3CCCO3)cc2c1` (configuration not stated) is 2.24 (active); for `Cn1cccc1Cc1nnc(SCC(=O)NCCc2ccccc2)n1-c1ccc(F)cc1` it is 1.12.

As to `CCOc1cccc(NC(=O)C2CCCN(S(=O)(=O)c3ccc(OC)cc3)C2)c1` (configuration not stated), the fluorescence fold increase is 1.02. `CCc1ccc(NC(=O)CSc2nc3ccccc3c(=O)n2CCN2CCOCC2)cc1`: the fluorescence fold increase is 1.09.

Regarding `CCCS(=O)(=O)N1CCCC(C(=O)N2CCN(c3ccccc3)CC2)C1` (configuration not stated), the fluorescence fold increase is 1.11. As for `COc1ccc(CCn2c(=N)c(C(=O)NCc3ccco3)cc3c(=O)n4cccc(C)c4nc32)cc1`, the figure is 1.64; as for `Clc1cccc(-c2nc3nc4ccccc4nc3n2Cc2ccco2)c1`, 1.65; as for `Fc1ccc(-c2nnc3sc(-c4ccc5c(c4)OCO5)nn23)cc1`, 2.05 (active). The figure for `CCOc1ccc(C2C(C(=O)NC)=C(C)Nc3nc4ccccc4n32)cc1OC` (configuration not stated) is 1.15. As for `CCCC(=O)Nc1cccc(-c2cn3ccsc3n2)c1`, the fluorescence fold increase is 1.09. Take `O=C(c1cccs1)N(C(=O)c1cccs1)c1ccccn1`: the fluorescence fold increase is 1.09. On to `O=c1[nH]c(=O)n(Cc2ccco2)c2c1C(C(F)(F)F)(C(F)(F)F)N=C(c1ccco1)N2`, for which the fluorescence fold increase was 1.16. As for `CC(C)CCNC(=O)C1CCCN(S(=O)(=O)c2ccc(F)cc2)C1` (configuration not stated), the figure is 1.06; as for `CCOC(=O)N1CCC(NC(=O)CN2C(=O)COc3ccc(C(C)(C)C)cc32)CC1`, 1.02; as for `COc1cc(OC)c(C(=O)NC2CC(C)(C)NC(C)(C)C2)cc1OC`, 1.16. Turning to `O=C(Cn1nnc2ccccc2c1=O)Nc1cc(C(F)(F)F)ccc1N1CCOCC1`, the fluorescence fold increase was 1.02.

In the case of `CCSc1nc(C)nc2c1oc1ccccc12`, the fluorescence fold increase is 1.02. The figure for `CC12CN3CC(C)(CN(C1)C3c1ccc(Cl)cc1Cl)C2=O` (configuration not stated) is 1.04; for `Fc1ccccc1CCNc1nnnn1-c1ccccc1` it is 1.11. The figure for `CC(C)C(NC(=O)c1cccc(S(=O)(=O)N2CCOCC2)c1)C(=O)NCCc1ccccn1` (configuration not stated) is 1.06; for `O=C(O)C1CCN(S(=O)(=O)N2CCOCC2)CC1` it is 1.1; for `Cc1cc(C)cc(N(CC(=O)Nc2c(C)n(C)n(-c3ccccc3)c2=O)S(C)(=O)=O)c1` it is 1.04. As for `Cc1ccccc1NC(=O)Cc1nnc(SCC(=O)N2CCN(c3ccccc3)CC2)n1C`, the figure is 1. For the compound `COc1c(O)cccc1-c1nnn(CCC(=O)OCC(=O)c2ccccc2)n1`, the fluorescence fold increase was 1.07. The figure for `Cc1ccc(C(=O)OCC(=O)NCc2ccc3c(c2)OCO3)s1` is 0.99; for `COc1ccc(/C(O)=C2/C(=O)C(=O)N(c3nc(C)c(C)s3)C2c2ccco2)cc1` (configuration not stated) it is 1.08.

On to `CC1(C)CC(=O)c2cc(OCC(=O)NCC3CCCO3)ccc2O1` (configuration not stated), for which the fluorescence fold increase was 5.06 (active). Consider `C1=C(CCNc2ncnc3c2cnn3-c2ccccc2)CCCC1`, for which the fluorescence fold increase was 1.05. As for `COC(=O)COc1ccc2oc(=O)cc(C)c2c1`, the figure is 2.31 (active). Turning to `Cc1ccc(C(=O)Nc2ccc3c(c2)OCO3)cc1S(=O)(=O)N1CCCCC1`, the fluorescence fold increase is 1.08.

On to `COc1ccccc1CNC(=O)Cn1cc2c(n1)CCCC2`, for which the fluorescence fold increase is 1.13. As for `N#CCSc1nc2ccccc2c(=O)n1-c1ccccc1`, the figure is 1.11. With `O=C(c1c(Cl)nc2sccn12)N1CCCc2ccccc21`, the fluorescence fold increase is 1. Turning to `COc1ccc(-n2c(C)nc3c(cnn3-c3ccccc3)c2=O)cc1`, the fluorescence fold increase was 1.1.
